In PubChem BioAssay:
Where “and” joins values, the source holds several entries; their conditions need not be identical. Equal entries are not always repeated.

Legend:
[1] = test system: Botulinum neurotoxin type F light chain protease (Clostridium botulinum); experiment: Clostridium botulinum type F light chain protease inhibitors, microsphere substrate cleavage, validation (AID 588459); conditions: multiplex microsphere protease substrate cleavage assay, flow cytometry; at 10 µM; stronger effect = higher value
[2] = target: Botulinum neurotoxin type A (Clostridium botulinum) (UniProt P0DPI0); experiment: BoNT/A light chain protease inhibitors, biochemical, multiplex microsphere flow cytometry, validation set (AID 588460); conditions: at 10 µM, stronger effect = higher value
[3] = target: Lethal factor (Bacillus anthracis) (UniProt P15917); experiment: Bacillus anthracis lethal factor inhibition, microsphere flow cytometry protease assay, validation at 10 µM (AID 588461); conditions: multiplex microsphere protease cleavage assay, stronger effect = higher value

Measured: inhibition

OC12CCCCC1C(c1ccc3c(c1)OCO3)N(Cc1cccc(F)c1)CC2 (configuration not stated)
inactive: [1] -0.1% | [2] -1.3% | [3] -2.8%

c1ccc2c(c1)CCOC2CNCCCN1CCCCC1 (configuration not stated)
inactive: [1] 0.6% | [2] 1.3% | [3] -8.4%

CC[N+](C)(CC)CCOC(=O)C(O)(c1ccccc1)C1CCCCC1 (configuration not stated)
inactive: [1] 4.8% | [2] 1.4% | [3] -1.1%

COc1ccc(C2OC(=O)Cc3cc(OC)c(OC)cc32)cc1 (configuration not stated)
inactive: [1] 3.2% | [2] 0.8% | [3] 2.9%

COc1ccc(N2C(=O)[C@@H]3[C@H](C2=O)[C@H]2c4ccccc4C=CN2[C@@H]3C(C)=O)cc1
inactive: [1] -2.1% | [2] -0.4% | [3] -16.8%

CC1(C)S[C@@H]2[C@H](NC(=O)Cc3ccccc3)C(=O)N2[C@H]1C(=O)O
inactive: [1] 4.2% | [2] 1.7% | [3] -0.8%

Cc1ccc2c(c1)C(O)(C1COC(C)(C)CC1=O)C(=O)N2C (configuration not stated)
inactive: [1] -1.1% | [2] 1.7% | [3] -0.8%

O=c1nc2sc3ccccc3n2c(=O)n1-c1ccc(Cl)cc1
inactive: [1] 0.3% | [2] -1.6% | [3] -7.9%

CCn1c(=N)c(C(=O)NC)cc2c(=O)n3cccc(C)c3nc21
inactive: [1] 3.8% | [2] 3.8% | [3] 5.6%

C=CCn1c(N2CCCCCC2)nc2c1c(=O)n(C)c(=O)n2C
inactive: [1] 0.2% | [2] 1.4% | [3] -4.7%

COc1ccc(CCN2C(=O)CSC2c2ccc(OC)c(OC)c2)cc1OC (configuration not stated)
inactive: [1] -3.4% | [2] 0.4% | [3] 6.7%

O=C(OCC1CCCN2CCCCC12)c1ccc2c(c1)OCO2 (configuration not stated)
inactive: [1] -1.9% | [2] -1.6% | [3] -6.7%

CC1(C)Oc2ccc(C#N)cc2[C@@H](N2CCCC2=O)[C@@H]1O
inactive: [1] 3% | [2] 0.5% | [3] 5.1%

COc1ccc(CCNC(=O)C(=O)Nc2ccc3c(c2)OCO3)cc1OC
inactive: [1] 1.8% | [2] -0.8% | [3] -0.3%

COc1ccc(CNC(=O)C2CCCN2C)cc1OC (configuration not stated)
inactive: [1] 0.4% | [2] -2.5% | [3] 6.2%

CC(C)Cc1ccc(C(C)C(=O)Nc2ccc(O)cc2)cc1 (configuration not stated)
inactive: [1] -3.6% | [2] -1.3% | [3] -6.8%

CC(=O)Nc1ccccc1O
inactive: [1] 1.5% | [2] -1.1% | [3] -1.7%

CN(C)C(=O)Oc1cccc([N+](C)(C)C)c1
inactive: [1] 0.7% and -1.3% | [2] 0.2% and -0.7% | [3] 1.5% and 2.9%

COc1ccccc1NC(=O)N1CCc2[nH]c3ccc(Cl)cc3c2C1
inactive: [1] 6.8% | [2] 0.4% | [3] -0.7%

O=c1cnn([C@@H]2O[C@H](CO)[C@@H](O)[C@H]2O)c(=O)[nH]1
inactive: [1] -0.1% | [2] 1.8% | [3] 5.4%

CN(C)CCC=C1c2ccccc2CCc2ccccc21
inactive: [1] 1.3% | [2] 0.2% | [3] 0.7%

Cc1cc(C(=O)Nc2ccccc2C(=O)N2CCCCC2)ccc1[N+](=O)[O-]
inactive: [1] 2.8% | [2] 2.4% | [3] -0.1%

Cc1nonc1CN(C)C(=O)c1ccc(OC2CCN(C(=O)c3cccnc3)CC2)cc1
inactive: [1] 3.6% | [2] 1.2% | [3] 10.7%

c1cc2c(cc1C1CCCCC1)c1c3n2CCN=C3CCC1
inactive: [1] 0.7% | [2] -0.3% | [3] -11.8%

COc1cc(Cl)cc2c1Sc1ccccc1/C2=C/CCN(C)C
inactive: [1] -4.5% | [2] -1.1% | [3] -16.6%

O=C(CNC(=O)OCc1ccccc1)NC1CCCCCC1
inactive: [1] -1% | [2] -1.8% | [3] -3.4%

O=C(O)CCC(=O)c1ccc(-c2ccccc2)cc1
inactive: [1] -4.5% | [2] -1.1% | [3] 2.1%

Cc1cccc(-n2c(Cc3ccccc3)n[nH]c2=S)c1
inactive: [1] -1.9% | [2] -0.5% | [3] -2.9%

COc1ccc2c(c1O)Cc1ccccc1C2=O
inactive: [1] 0% | [2] -0.7% | [3] -3.9%
